Data taken from the supplement of paper PMC7411640.
Structures can show the parent of a compound that is named as a salt.

System: MDA-MB-468
Test: phospho-S6 immunofluorescence (DAPI-normalised), per-plate z-score; higher = higher phospho-S6 signal (less pathway suppression)
Settings: 24 h
Protocol: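 GPCR-targeted compound library (MedChemExpress HY-L006) tested on MDA-MB-468 PTEN-null TNBC cells in 384-well plates at 0.1, 1 or 10 uM, combined with vehicle, GDC0941 450 nM or lapatinib 1 uM, for 24 h. Phospho-S6 (S240/244) immunofluorescence normalised to DAPI and expressed as a per-plate z-score; values are the mean of biological triplicates.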

| SMILES | phospho-S6 immunofluorescence (z-score) (co-treatment: GDC0941 450 nM) | phospho-S6 immunofluorescence (z-score) (co-treatment: lapatinib 1 uM) | phospho-S6 immunofluorescence (z-score) (co-treatment: vehicle) |
| --- | --- | --- | --- |
| O=c1[nH]c2ccccc2n1CCN1CCN(c2cccc(C(F)(F)F)c2)CC1 [Flibanserin] (compound 10 µM) | -0.19 | -0.04 | 0.48 |
| CC(C)OC(=O)CCC/C=C\C[C@@H]1[C@@H](CC[C@@H](O)CCc2ccccc2)[C@H](O)C[C@@H]1O [Latanoprost] (compound 10 µM) | 0.61 | -0.08 | -0.18 |
| c1cc(CN2CCCNCCNCCCNCC2)ccc1CN1CCCNCCNCCCNCC1 [Plerixafor] (compound 10 µM) | -0.31 | 0.01 | 0.2 |
| CCCCc1ccc(NS(=O)(=O)c2ccc(F)cc2)cc1 (compound 10 µM) | -3.59 | -8.48 | -10.2 |
| O=C(c1ccc(F)cc1)C1CCN(CCn2c(=O)[nH]c3ccccc3c2=O)CC1 [Ketanserin] (compound 10 µM) | -0.64 | -0.02 | -0.85 |
| CCN(Cc1ccncc1)C(=O)C(CO)c1ccccc1 (centres undefined) [Tropicamide] (compound 10 µM) | 0.17 | 1.42 | -0.17 |
| CCCN(CCc1cccs1)[C@H]1CCc2c(O)cccc2C1 [Rotigotine] (compound 10 µM) | 0.53 | -0.05 | -0.73 |
| CNC[C@H](O)c1cccc(O)c1 [(R)-(-)-Phenylephrine (hydrochloride)] (compound 10 µM) | 0.67 | 1.18 | 1.13 |
| CNC(=C[N+](=O)[O-])NCCSCc1csc(CN(C)C)n1 [Nizatidine] (compound 10 µM) | -1.38 | 0.52 | 1.38 |
| NC(N)=Nc1nc(CSCCN/C=N/S(=O)(=O)c2ccc(Br)cc2)cs1 [Ebrotidine] (compound 10 µM) | -4.2 | -3.36 | -1.7 |
| C=CCN1CCc2nc(N)sc2CC1 (compound 10 µM) | 0.68 | 0.22 | 0.33 |
| C[C@H]1C[C@H]2[C@@H]3CCC4=CC(=O)C=C[C@]4(C)[C@@]3(F)[C@@H](O)C[C@]2(C)[C@@]1(O)C(=O)CO [Betamethasone] (compound 10 µM) | -1.59 | 1.5 | -0.96 |
| O=C(NCC(=O)N1CC[C@H](N[C@H]2CC[C@@](O)(c3ccc(-c4ncccn4)cn3)CC2)C1)c1cccc(C(F)(F)F)c1 (compound 10 µM) | -0.86 | -0.77 | 0.76 |
